We go through 34 compounds from PubChem BioAssay (NCI).

The panel holds about 83,000 compounds, 20% with a hit somewhere; the sample as a whole holds those more often.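 Method: cells in 96-well plates; compound added at one concentration; 48 h incubation; percent growth measured; values under 10 scored active.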 Unmarked numbers belong to inactive results. The source made the active and inactive calls.

This assay concerns COLO 205 colon. Nature of the assay: NCI-60 one-dose screen, 48 h (100 = growth as untreated, 0 = no growth, -100 = all killed). The note with it: 10 µM unless noted.
Take `CCCCn1c(-c2ccc(-c3nc(-c4ccc(Cl)cc4)no3)cc2)nc(-c2ccccc2)c1-c1ccccc1`: the growth is 98.8%. As for `CCc1ccccc1-n1c(N)c(C#N)c(-c2ccc(Cl)cc2)c(C#N)c1=O`, the figure is 126%; as for `Cc1ccc(/C=N\NC(=O)c2[nH]c3ccc(F)cc3c2-c2ccccc2)cc1`, -78.8% (active); as for `COc1ccc(/C=C/c2c(C(=O)/C=C/c3ccc(C(F)(F)F)cc3)c(C)nc3ccccc23)cc1`, -28.4% (active). `Cc1c(C(=O)/C=C/Nc2c(Cl)cc(S(N)(=O)=O)cc2Cl)sc2nc3ccccc3n12`: the growth was 110%.

With `CC(=O)N1N=C(c2ccc(Nc3nc(Nc4ccc(F)cc4)nc(Nc4ccc(Cl)cc4)n3)cc2)CC1c1ccc(Cl)cc1` (centres undefined), the growth is 94.3%.

For `COc1ccccc1/C=C1\Oc2cc(OCCN3CCC(Cc4ccccc4)CC3)ccc2C1=O`, the growth is 38.4%. As for `Cc1[nH]c(C(=O)Nc2ccc(C(=O)N3CCNCC3)cc2OC(C)C)c(Cl)c1Cl`, the figure is -47% (active). In the case of `CN1C(=O)N(C)C2Nn3c(s/c(=C\c4ccccc4)c3=O)=NC21` (centres undefined), the growth is 111%. The value for `COc1ccc([C@H]2c3cc(OC)c(OC)cc3C=C(C=O)C2CO)cc1OC` (some centres undefined) was 45%; that for `O=c1n(Cc2ccc3ccccc3c2)ccn1Cc1ccc2ccccc2c1` was 96.1%; that for `N/C(=N\c1nc2ccccc2s1)NC(=O)Nc1cccc2ccccc12` was 3.54% (active). The value for `O=C(N=c1oc2ccccc2cc1-c1cc2ccccc2[nH]1)Nc1ccc(Cl)cc1` was 122%; that for `Fc1cc(-c2nnc3sc(-c4ccc(Cl)cc4Cl)nn23)c(Cl)cc1Cl` was 72.3%; that for `OC(c1ccccc1)C(NC(Cc1ccccc1)c1ccccc1)c1ccccc1` (centres undefined) was 101%. As for `O=C(/C=C/c1ccc([N+](=O)[O-])o1)NNC(=O)c1cc2ccccc2cc1O`, the figure is -7.38% (active); as for `CCCCCCCCCCCCCCCCCCOc1ccccc1CC(=O)OCC[N+](CC)(CC)CC`, -27.3% (active). `Cc1c(C(=O)NCCN2CCOCC2)cn2ncnc(Oc3ccc(NC(=O)Nc4ccc(Cl)c(C(F)(F)F)c4)cc3)c12`: the growth was -25.4% (active).

Consider `Cc1ccc2c(n1)C(=O)C(Cl)=C(Nc1ccccc1C(C)C)C2=O`, for which the growth is 116%. For `Nc1cc2c(cc1Br)-c1cc(Cl)ccc1C2=O`, the growth was 87.3%. As for `Cc1nn(-c2ccccc2)c2c1N=c1s/c(=C\c3ccc(C(F)(F)F)cc3)c(=O)n1CN2`, the figure is 85.6%; as for `COc1ccc2c(c1)/C(=C/c1sc(=S)n(Cc3ccco3)c1O)C=N2`, 25.4%; as for `COc1nc2ccccc2cc1-c1nc2c(cnn2-c2ccccc2)c(=O)[nH]1`, 32.6%.

For `Cc1[nH]c(C(=O)Nc2ccc(C(=O)NCCN)cc2OC(C)C)c(Cl)c1Cl`, the growth is -45.7% (active). The value for `CC(C)c1cc(C(C)C)c(S(=O)(=O)Oc2ccc(NC(=O)c3ccc(Cl)cc3)cc2)c(C(C)C)c1` was 32.7%; that for `O=S(=O)(Nc1ccc(-c2nc(-c3cccc(OCCN4CCOCC4)c3)c(-c3ccnc(Br)c3)[nH]2)cc1)c1ccccc1` was 39.3%. As for `COc1ccc(-c2cc3c4c(nc5ccccc5c4c2)CC(c2cc(OC)c(OC)c(OC)c2)O3)cc1` (centres undefined), the figure is 67.5%; as for `COc1ccc(/C=N/Nc2cc(=O)[nH]c3ccc(Cl)cc23)cc1`, 83.3%; as for `COc1ccc(S(=O)(=O)n2c3ccccc3n3ncc(-c4nnc(C)o4)c23)cc1`, 7.03% (active).

Turning to `CCc1cccc2c3c(sc12)C(c1ccc(Cl)cc1)C(C#N)=C(N)O3` (centres undefined), the growth was 9.3% (active). Turning to `Clc1ccc(C(/C=C/c2sc(Cl)nc2Cl)=N/Nc2cc(Cl)cc(Cl)c2)cc1`, the growth was 118%. For `NCCCNc1nc2ccccc2c2c(=O)c3cc(OC(F)(F)F)ccc3sc12`, the growth is -52.7% (active). As for `Cc1cc(-c2cc(C)c(N)cc2C)c(C)cc1N`, the figure is 99.2%; as for `O=C(Nc1ccc(F)cc1F)c1cc(F)ccc1O`, 81.1%.
